SMN2 splice up: qHTS Assay for Enhancers of SMN2 Splice Variant Expression; HEK293 SMN2-luciferase splicing reporter, luminescence, 30-36 h; Potency, µM (highest dose often 46.1 µM), without a hit: at the top dose activity change, positive = activation, usual class: activators; 210,000 tested, 2.8% active; AID 1458, 2008; also: % of control where 0% means no effect; nearly all actives have a fitted effect of over 55% in size
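HEK293 cells carry an SMN2 […]–luciferase reporter in which exon 7 inclusion puts luciferase in frame. Cells were plated 10-12 h before compound addition, then incubated 30-36 h at 37C. ONE-Glo luminescence was read; sodium butyrate at 4.5 mM final served as control.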
FLuc modulator: qHTS profiling assay for firefly luciferase inhibitor/activator using purifed enzyme and Km concentrations of substrates (counterscreen for miR-21 project); AID 588342, 2011; purified FLuc, Km substrates, luminescence inhibition; Luciferin 4-monooxygenase (Photinus pyralis), P08659; Potency, µM (series often up to 57.5 µM), inactives show at the top dose activity change, negative = inhibition, usual class: inhibitors; 360,000 tested, 6.9% active;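 also: plate controls were vehicle for no effect and reference inhibitor for full effect; nearly all actives have a fitted effect of over 55% in size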
Target sequence (P08659 whole entry, looked up): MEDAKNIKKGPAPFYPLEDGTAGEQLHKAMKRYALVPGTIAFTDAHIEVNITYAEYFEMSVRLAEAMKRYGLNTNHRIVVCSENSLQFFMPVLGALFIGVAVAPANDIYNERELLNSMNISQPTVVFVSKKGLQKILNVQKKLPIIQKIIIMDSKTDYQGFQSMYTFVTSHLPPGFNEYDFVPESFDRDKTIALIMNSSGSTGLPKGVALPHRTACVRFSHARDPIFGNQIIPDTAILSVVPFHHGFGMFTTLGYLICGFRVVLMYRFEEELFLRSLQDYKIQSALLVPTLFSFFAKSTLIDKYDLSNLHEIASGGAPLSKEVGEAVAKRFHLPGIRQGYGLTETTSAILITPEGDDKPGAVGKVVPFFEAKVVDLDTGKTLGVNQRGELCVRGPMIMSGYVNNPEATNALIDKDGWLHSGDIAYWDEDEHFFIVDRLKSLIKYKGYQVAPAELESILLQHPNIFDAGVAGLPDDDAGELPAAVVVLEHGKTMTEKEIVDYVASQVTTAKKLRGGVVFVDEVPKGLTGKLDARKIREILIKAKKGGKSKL
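Biochemical qHTS of compounds, final roughly 60 µM downward over six points, against 10 nM purified firefly luciferase using Km concentrations of substrates (10 uM D-luciferin, 10 uM ATP) in Tris acetate pH 7.5 buffer; luminescence output.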
NPC1 prom act: qHTS Assay for NPC1 Promoter Activators; Huh7 NPC1 promoter luciferase reporter, 24 h; Potency, µM (top dose mostly 9.22 µM), without a hit: at the highest dose activation, actives largely listed as activators; 320,000 tested, 2.4% active; AID 485313, 2010; also: % of control where 0% means no effect; nearly all actives have a fitted effect of over 60% in size
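In 1536-well qHTS, Huh7 cells harboring an NPC1 promoter–luciferase construct received compound for 24 h; activation was quantified by luminescence following luciferase reagent addition.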
Rab9 prom act: qHTS Assay for Rab9 Promoter Activators; Huh7 Rab9 promoter-luciferase reporter, luminescence, 24 h; Potency, µM (highest dose often 9.22 µM), for the others: top-dose activation, negative = inhibition, most hits filed as activators; 320,000 tested, 2.8% active; AID 485297, 2010; also: % of control where 0% means no effect; nearly all actives have a fitted effect of over 60% in size
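Cells were plated at 1500 per well in reduced-serum medium with 10% FBS and left 2 h. Compound in DMSO was then added for 24 h at 37 °C. Reporter signal was read by luminescence after 10 min with luciferase detection reagent.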
ELG1 genotox: qHTS screen for small molecules that induce genotoxicity in human embryonic kidney (HEK293T) cells expressing luciferase-tagged ELG1; HEK293T ELG1-luciferase reporter, luminescence, 16 h; Potency, µM (top dose mostly 46 µM), for the others: top-dose activity change, positive = activation, actives largely listed as activators; 330,000 tested, 1.3% active; also: % of control where 0% means no effect; nearly all actives have a fitted effect of over 60% in size
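ELG1-luciferase HEK293T cells, 2,000/well; compound pinned in; 16 hr, 37 °C, 5% CO2; ONE-Glo, 30 min RT; luminescence on CCD imager.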
The depositor's hits bear a star; ? = inconclusive; . = no result given; [ ] = another dose, or the depositor's remark. Only some compounds are listed: those with a hit (about 7.5% of all), similar ones and a draw of the others. Calls follow the shape of the dose curve; as a rule, active = well fitted curve in the direction sought with a large enough effect; inconclusive = small, poorly fitted or top-dose-only effect, or another doubt; inactive = no such curve, though single readings can be large; an effect the other way counts as inactive or inconclusive. Potency is read from the fitted curve at half-maximal effect.

SMILES	SMN2 splice up	FLuc modulator	NPC1 prom act	Rab9 prom act	ELG1 genotox
Cc1ccc(-c2cccc(CN3CCN(C(C)C)C(CCO)C3)c2)o1 (configuration not stated)	.	-2.1%	-3.8%	-15.4%	-1.5%
Cc1cc(NC(=O)c2ccc(Cl)cc2)cc(C)c1OCC(=O)N1CCOCC1	.	1.69µM*	3.16µM*	?	9.5%
CCOc1ccc(OCCCC(=O)ON=C(N)c2ccccc2Cl)cc1	.	5.1%	-2.1%	-3.6%	1.4%
Cc1ccc(Oc2ccc3c(c2)C(=O)N(c2ccc(S(=O)(=O)Nc4nccs4)cc2)C3=O)cc1	-15.2%	19µM*	-5.0%	-4.8%	-1.7%
CCOC(=O)CN1N=C(/C=C/c2ccc(C)cc2)CCC1=O	9.1%	?	0.7%	-4.9%	3.7%
CC1CCC/C(=C\Nc2ccc(C(=O)O)c(O)c2)C1=O (configuration not stated)	.	10.7µM*	3.55µM*	3.55µM*	?
Cc1cc2nc(-c3ccc(SCc4ccccc4C#N)nc3)[nH]c2cc1C	11.2µM*	9.53µM*	22.4%	?	?
CCC(=O)Nc1cccc(NC(=S)NC(=O)c2ccc(Cl)cc2)c1	?	-20.5%	?	3.55µM*	14.7%
Cc1cc(C)c(C#N)c(SCc2ccccc2)n1	4.0%	-0.3%	-0.4%	-3.3%	3.3%
O=C(CCC(=O)c1cccs1)OCC(=O)c1ccc(F)cc1	.	.	.	.	-1.1%
N/C(=N\C(=S)Nc1ccccc1)c1ccccc1	.	10.7µM*	0.501µM*	0.708µM*	?
CSc1ccccc1C(=O)NCCSc1ccccc1	26.6%	-18.2%	10.9%	11.8%	?
CCN(CC)CCCNC(=O)c1ccc2c3n(nc2c1)-c1ccc(Cl)cc1CO3	.	?	?	0.891µM*	?
CCC(=O)Nc1cc(NC(=O)CSc2ncc(-c3ccc(F)cc3)n2Cc2ccco2)ccc1C	15.6%	12µM*	2.82µM*	?	18.4µM*
O=C(NCc1ccccc1F)c1ccc2ccccc2n1	.	-14.9%	3.3%	-0.2%	3.7%
O=C(c1cc(-c2cccc3ccccc23)nc2ccccc12)N1CCN(CCO)CC1	.	.	.	.	-3.7%
O=C(NCc1ccco1)c1cc(-c2ccccc2)on1	12.6µM*	?	?	2.82µM*	18.4µM*
O=[N+]([O-])c1ccccc1/C=C/C=N/Nc1nc(N2CCCCC2)nc(N2CCCCC2)n1	4.0%	0.0%	-1.2%	-11.5%	-1.7%
Cc1cccc(-c2noc(C3CC(=O)N(c4ccc5c(c4)OCCO5)C3)n2)c1 (configuration not stated)	.	-0.2%	.	.	.
CC(C)=CC(=O)OCC(=O)Nc1cc([N+](=O)[O-])ccc1F	7.2%	4.0%	-2.1%	-4.3%	-0.7%
COc1cccc(NC2SC(=O)N(c3ccccc3)C2=O)c1 (configuration not stated)	?	-17.2%	0.6%	-3.7%	?
CCc1[nH]nc(C(=O)N/N=C/c2ccncc2)c1C	.	10.7µM*	2.82µM*	3.16µM*	23.1µM*
CCc1cc2c(=O)[nH]c(-c3ccncc3)nc2s1	41.1%	?	-1.9%	-0.2%	6.0%
NS(=O)(=O)c1cc(C(=O)N=Nc2c(O)[nH]c3ccccc23)ccc1Cl	.	6.01µM*	21.1%	18.4%	4.3%
Nc1nc2ccc(Cc3ccncc3)cc2s1	.	16.9µM*	18.7%	?	?
SMILES	SMN2 splice up	FLuc modulator	NPC1 prom act	Rab9 prom act	ELG1 genotox
O=C(CSc1nnc(-c2ccc(F)cc2)o1)c1ccc2c(c1)OCCO2	3.3%	-14.6%[2.3 µM]	0.5%	-0.8%	2.3%
O=C(C1CCN(S(=O)(=O)c2cccc3nsnc23)CC1)N1CCCCC1	.	2.9%	-1.3%	0.8%	-0.5%
O=C(NC1CCCCC1)c1noc2c1CCCCC2	12.6µM*	9.53µM*	2.24µM*	2.51µM*	9.2µM*
COc1ccc(NC(=O)CSc2nnc(N)s2)cc1	13.7%	-12.5%	9.2%	14.2%	8.3%
Nc1nn2cc(-c3ccc(Br)cc3)nc2c2ccccc12	.	1.69µM*	1.78µM*	2.24µM*	?
Cc1cccc(NS(=O)(=O)Cc2ccccc2)c1C	.	0.5%	-0.3%	9.7%	3.4%
C[C@H](NC(=O)[C@@H]1CSC2c3ccccc3C(=O)N21)C(=O)NC1CCCC1 (some centres not stated)	.	0.3%	2.3%	-1.5%	4.9%
COc1cc2c(cc1NC(=O)C1CCCO1)oc1ccccc12 (configuration not stated)	25.1µM*	6.01µM*	3.98µM*	3.55µM*	4.61µM*
Cc1cc(C)nc(SCC(=O)N/N=C/c2cc(C)n(-c3ccccc3C)c2C)n1	-14.0%	16.9µM*	-0.3%	-1.3%	-1.2%
O=C(N/N=C/c1ccc(F)cc1)c1ccc(Br)cc1	6.7%	9.53µM*	23.2%	26.8%	14.2%
O=C(OCC(=O)N1CCOCC1)c1ccc(O)cc1	.	-3.2%	1.3%	-0.1%	7.3%
COc1ccc(-n2nc(C(=O)NCC(=O)N3CCN(Cc4ccccc4)CC3)c3ccccc3c2=O)cc1	.	?	-2.8%	-2.7%	-15.8%
Cc1ccc(Cn2nnnc2CN2CCC(O)(c3ccc(F)cc3)CC2)cc1	-8.3%	10.1%	-7.5%	-2.3%	1.0%
COc1ccccc1NC(=O)c1cnc(SCC(=O)NCC2CCCO2)n(C)c1=O (configuration not stated)	.	5.36µM*	-2.4%	-0.6%	6.2%
CCC1CCCCN1CCCNC(=O)c1cn(CC)c2ccc(S(=O)(=O)N3CCc4ccccc4C3)cc2c1=O (configuration not stated)	-13.7%	0.2%	-45.2%	-10.1%	10.1%
CCn1c(SCC(=O)c2ccc(C)cc2)nnc1-c1ccoc1C	-7.9%	?	10.2%	0.3%	?
CC(C)(C)c1nc(NC(=O)Nc2ccccc2)sc1Br	-3.0%	19µM*	27.8%	?	-5.2%
Clc1ccccc1OCCn1nnc2ccccc21	.	?	3.16µM*	?	?
Cn1c(SCc2ccc(C#N)cc2Cl)nc2ccccc21	14.1µM*	6.01µM*	2.24µM*	3.55µM*	20.6µM*
Cc1cccc(-c2cc(C(=O)N3CCCc4ccccc43)c3ccccc3n2)c1	.	12µM*	-0.1%	2.5%	0.9%
CCc1ccc(NC(=O)CCS(=O)(=O)c2ccc(Cl)cc2)cc1	.	-0.4%	0.8%	7.8%	-2.2%
C[C@H](NS(=O)(=O)c1ccc(Cl)cc1)C(=O)OCC(=O)c1ccc[nH]1	.	4.8%	1.4%	4.6%	-1.7%
COc1cccc(OC)c1OCCCOc1cccc2cccnc12	?	16.9µM*	?	3.16µM*	13.0%
CC(=O)/C(N=Nc1cc(C)ccc1O)=C(\C)O	.	3.0%	22.5%	4.9%	2.1%
Cc1oc(-c2ccc(C(=O)NCCN(C)C)cc2)nc1CS(=O)(=O)c1ccccc1	.	-0.7%	.	.	.
CC(C)(SC(=S)N1CCOCC1)C(=O)O	-7.3%	2.3%	13.3%	2.9%	2.7%
O=[N+]([O-])c1cccc(-c2ccc(C(=S)N3CCOCC3)o2)c1	11.2µM*	3.01µM*	2.82µM*	1.12µM*	?
